95 molecules from PubChem BioAssay AID1850 (Southern Research Specialized Biocontainment Screening …, 2009) can be followed below.

One may read the inhibition as the drop in the measured response relative to a control, in per cent.

The whole screen tested about 310,000 compounds, of which about 1,000 (0.32%) were called active. Not all results are given here. Entries with a potency or affinity are not part of this list. A number with no mark means an inactive call. No rule for the calls is given here.

The nature of this test: Inhibition of PhoP regulon, Salmonella typhi GFP reporter cells, confirmation, 4 h (AID 1850).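 Also: 0% = induced wells with vehicle and 100% = uninduced wells.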 As to conditions: Salmonella Typhi PhoP-promoter GFP reporter, fluorescence, at 50 µM, active compounds read high.
Consider `COc1ccc(S(=O)(=O)N2CCCC2CNC(=O)C(=O)NCCc2ccccc2)cc1` (stereo not given), for which the inhibition was 0.4%.
As for `O=C(Nc1cc(C(F)(F)F)ccc1N1CCOCC1)C1=NN(c2ccccc2)C(=O)CC1`, the inhibition was 0.11%.
Consider `Cc1ccccc1-c1nnn(CC(=O)N(C)CC(=O)Nc2ccccc2C(F)(F)F)n1`, for which the inhibition was 6.76%.
In the case of `COc1c[nH]n(-c2ccccc2)c(=O)c1=O`, the inhibition is 5.23%.
In the case of `C=CCNC(=O)c1ccc(-c2nc(-c3ccccc3)cs2)cc1`, the inhibition is 0.25%.
Take `CN(C)CCCNC(=O)c1ccc(-c2ccccc2)cc1`: the inhibition is 12.6%.
For the molecule `CC1CCCCC12NC(=O)N(CC(=O)NCc1ccc3c(c1)OCO3)C2=O` (stereo not given), the inhibition is 5.06%.
Consider `N#Cc1cc2c(nc1SCC(=O)O)CCCCC2`, for which the inhibition was 9.95%.
To `CCn1cc(C(=O)NCCC(C)C)c(=O)c2cc(F)c(N3CCN(C)CC3)cc21` belongs 5.29%.
Turning to `CCN(CC)CCNC(=O)c1cn(CC)c2cc(N3CCN(C)CC3)c(F)cc2c1=O`, the inhibition was -0.07%.
As for `CCCCNC(=O)c1cn(CC)c2cc(N3CCN(C)CC3)c(F)cc2c1=O`, the figure is -13.3%.
As for `CCn1cc(C(=O)NCc2ccccc2)c(=O)c2cc(F)c(N3CCN(C(=O)c4ccco4)CC3)cc21`, the inhibition is -5.58%.
Regarding `CCn1cc(C(=O)NCc2cccc(F)c2)c(=O)c2cc(F)c(N3CCN(C(=O)c4ccco4)CC3)cc21`, the inhibition is -0.01%.
For `CCN(CC)CCNC(=O)c1cn(CC)c2cc(N3CCN(C(=O)c4ccco4)CC3)c(F)cc2c1=O`, the inhibition was 5.87%.
As to `CCn1cc(C(=O)NCC(C)C)c(=O)c2cc(F)c(N3CCN(C(=O)c4ccco4)CC3)cc21`, the inhibition is 1.03%.
With `CCCNC(=O)c1cn(CC)c2cc(N3CCN(C(=O)c4ccco4)CC3)c(F)cc2c1=O`, the inhibition is 1.38%.
Take `COc1ccc(C(C)NC(=O)Cc2cccs2)cc1` (stereo not given): the inhibition was 1.87%.
Regarding `O=C(Nc1nnc(Cc2ccccc2F)s1)c1ccccc1Cl`, the inhibition was -2.4%.
In the case of `O=C(COC(=O)C1CCN(c2ccc(C(F)(F)F)cn2)CC1)NCc1ccc(F)cc1`, the inhibition was 2.12%.
In the case of `CC(Oc1ccccc1)C(=O)Nc1ccc(S(=O)(=O)Nc2nccs2)cc1` (stereo not given), the inhibition was -2.94%.
As to `COC(=O)c1c(C(=O)OC)c(-c2ccc(OC)cc2)n2c1CS(=O)(=O)C2`, the inhibition is -2.28%.
As for `CCOc1ccccc1N(CC(=O)N1CCOCC1)S(=O)(=O)c1ccccc1`, the figure is 11.6%; as for `CCOc1ncccc1C(=O)Nc1cccc(Cl)c1Cl`, -6.65%.
With `COC(=O)c1ccc(C)c(NC(=O)CCc2cc(OC)c(OC)c(OC)c2)c1`, the inhibition was 8.83%.
As for `COc1cc(/C=N/NC(=O)c2ccncc2)cc(OC)c1OC`, the figure is 6.9%.
Consider `COc1cccc(C(O)c2cnc(C(C)C)n2C)c1` (stereo not given), for which the inhibition is 5.41%.
Consider `CCCC(=O)Nc1c2c(nn1-c1ccc(F)cc1)CS(=O)(=O)C2`, for which the inhibition was -3.29%.
As for `CCn1cc(C(=O)NN)c(=O)c2cc(F)c(N3CCOCC3)cc21`, the inhibition was -10.2%.
As for `CCn1cc(C(=O)N[C@H](C)c2ccccc2)c(=O)c2cc(F)c(N3CCN(C)CC3)cc21`, the figure is 2.31%; as for `CCCCNC(=O)c1cn(CC)c2cc(N3CCN(C(=O)c4ccco4)CC3)c(F)cc2c1=O`, -5.26%; as for `CCn1cc(C(=O)NN)c(=O)c2cc(F)c(N3CCN(C)CC3)cc21`, 3.76%.
Take `CCn1cc(C(=O)NCCCO)c(=O)c2cc(F)c(N3CCN(C)CC3)cc21`: the inhibition is 6.73%.
Take `CCCCCCNC(=O)c1cn(CC)c2cc(N3CCN(C)CC3)c(F)cc2c1=O`: the inhibition was -4.8%.
In the case of `CCn1cc(C(=O)NCC2CCCO2)c(=O)c2cc(F)c(N3CCN(C)CC3)cc21` (stereo not given), the inhibition was 1.91%.
As to `Cc1cccn2c(=O)c(C(=O)NCCCN3CC(C)CC(C)C3)c(O)nc12` (stereo not given), the inhibition is 0.48%.
Take `COc1cccc2cc(C(=O)OCC(=O)NCc3ccc4c(c3)OCO4)c(=O)oc12`: the inhibition is 7.88%.
Turning to `CS(=O)(=O)N1CCN(c2ccccc2NC(=S)NC(=O)c2cccs2)CC1`, the inhibition is -10.5%.
Consider `N#CCSc1nccc(/C=C/c2ccccc2)n1`, for which the inhibition is 6.91%.
Regarding `O=C(O)C[C@H]1c2cc(F)ccc2S(=O)(=O)N1C1CCCC1`, the inhibition was -2.28%.
For the molecule `CC(=O)Nc1ccccc1N(C)S(=O)(=O)c1ccc(C)cc1`, the inhibition is -1.46%.
In the case of `Cn1c(=O)n(C)c2cc([N+](=O)[O-])c(N3CCN(C(=O)c4ccc(Cl)cc4)CC3)cc21`, the inhibition is -4.31%.
On to `CCCc1cc(=O)n2[nH]c(C)nc2n1`, for which the inhibition was 18.9%.
Consider `Cc1ccc(C(=O)CC(=O)c2cc(Cl)ccc2O)cc1`, for which the inhibition was -2.62%.
To `Cc1ccc(O)c(C(=O)CC(=O)c2cccc(F)c2)c1` belongs 8.82%; to `O=C(CC(=O)c1ccccc1O)c1ccc(F)cc1`, 3.76%.
As to `Cc1cccc(C(=O)CC(=O)c2cc(Cl)ccc2O)c1`, the inhibition was 1.32%.
With `Cc1cc(C)c(C(=O)CC(=O)c2ccccc2Cl)c(O)c1`, the inhibition is 11.6%.
Regarding `Cc1ccc(C(=O)CC(=O)c2cccc(F)c2)c(O)c1`, the inhibition was 5.16%.
To `CC(CC(=O)NCc1ccco1)S(=O)(=O)c1ccc2c(c1)CCN2C(=O)C1CC1` (stereo not given) belongs -3.2%; to `O=c1c(C/C=C/c2ccccc2)c(O)ccn1CCc1c[nH]c2ccccc12`, 4.16%.
On to `CCOCCOC(NC(=O)c1ccccc1)(C(F)(F)F)C(F)(F)F`, for which the inhibition is -1.49%.
Turning to `CCOC(=O)CSc1nc(Nc2ccc3c(c2)OCO3)c2ccccc2n1`, the inhibition was -1.83%.
With `O=C(COc1ccc(Br)cc1CNCCCN1CCOCC1)Nc1ccccc1`, the inhibition was -6.17%.
As for `COc1cccc(-c2nc(N)nc(SC)c2C#N)c1`, the figure is 5.06%; as for `CC(C)n1c(CN2CCN(C)CC2)nc2c1c(=O)n(C)c(=O)n2C`, 2.65%; as for `O=c1[nH]c(C2CCN(S(=O)(=O)c3ccccc3)CC2)nc2c1nnn2Cc1ccc2c(c1)OCCO2`, -22.2%.
On to `OCC1(Cc2ccc(F)cc2)CCCN(CCc2ccccc2)C1` (stereo not given), for which the inhibition is 0.44%.
On to `CCOc1ccccc1NC(=O)c1ccc2c(c1)C(=O)N(CC1CCCO1)C2=O` (stereo not given), for which the inhibition was -5.65%.
Take `O=C(Nc1ccc(C2=NCCN2)cc1)c1ccc(Cl)c(C(=O)Nc2ccc(C3=NCCN3)cc2)c1`: the inhibition was 1.21%.
Turning to `Cc1cccc(NC(=O)Nc2ccncc2)c1`, the inhibition was 16.9%.
Turning to `C/C(CC(=O)Nc1cc(C)ccn1)=N\NC(=O)c1ccncc1`, the inhibition is 3.7%.
To `CCOC(=O)Cn1c(=N)n(CCOc2cccc(C)c2)c2ccccc21` belongs -0.323%; to `CCOC(=O)Cn1c(=N)n(CCOc2ccc(OC)cc2)c2ccccc21`, 10.3%.
`O=C(NCc1ccccn1)C1CN(S(=O)(=O)c2ccccc2)CCN1S(=O)(=O)c1ccccc1` (stereo not given): the inhibition is 1.61%.
`Cc1sc2ncnc(SCC(=O)N3CCCC(C(F)(F)F)C3)c2c1C` (stereo not given): the inhibition was 8.83%.
On to `Cc1cc(OCC(=O)N2CCC[C@@H]2C(=O)O)c2c(C)c(C)c(=O)oc2c1`, for which the inhibition was 5.08%.
For the molecule `O=C1CCCN1c1ncc(S(=O)(=O)c2ccc([N+](=O)[O-])cc2)s1`, the inhibition is 0.41%.
Take `O=C(Nc1ncc([N+](=O)[O-])s1)C1CC(=O)N(c2ccc(F)cc2)C1` (stereo not given): the inhibition was 13%.
With `O=C(CCc1nnc2ccc(N3CCCCC3)nn12)NCc1ccco1`, the inhibition is -3.14%.
Turning to `Cc1cc(C)c2nc(N(CCCN(C)C)C(=O)c3ccc(S(=O)(=O)N4CC(C)OC(C)C4)cc3)sc2c1` (stereo not given), the inhibition is 7.15%.
To `O=C1NC(c2ccco2)Nc2ccccc21` (stereo not given) belongs -3.49%.
In the case of `O=C1CC(c2ccco2)Sc2ccccc2N1` (stereo not given), the inhibition is -2.22%.
As to `O=C1CC(c2ccccc2)CC(=O)C1=CN1CCCC1` (stereo not given), the inhibition was -0.41%.
For `COCCCNC(=S)NNC(=O)c1csc(C)n1`, the inhibition was 3.64%.
Consider `O=C(CCc1ccccc1)NNC(=S)NC(=O)c1ccc(Cl)cc1`, for which the inhibition is 10.2%.
As for `CC(=O)NC(=S)NNC(=O)CCc1ccccc1`, the inhibition was -2.11%.
In the case of `CC(=O)NNC(=S)NC(=O)c1ccc(C)cc1`, the inhibition is 9.68%.
In the case of `Cc1ccc(C(=O)NC(=S)NNC(=O)c2ccccc2)cc1`, the inhibition was 19.1%.
Turning to `COCCCNC(=S)NNC(=O)c1cccnc1`, the inhibition is 1.9%.
For the molecule `Cc1ccc(C(=O)NNC(=S)NC(=O)c2ccc(Cl)cc2)cc1`, the inhibition was 6.07%.
As to `CC(=O)NNC(=S)NC(=O)c1cccc([N+](=O)[O-])c1`, the inhibition was 5.04%.
On to `CC(C)CN(Cc1cc(=O)oc2cc3c(cc12)CCCC3)CC(C)C`, for which the inhibition was 3.63%.
As for `CCOc1ncccc1C(=O)OCCN1C(=O)c2ccccc2C1=O`, the figure is 7.33%; as for `O=C(NNS(=O)(=O)c1ccccc1)c1cccc([N+](=O)[O-])c1`, -3.37%; as for `Cc1ccc(S(=O)(=O)NCc2cccnc2)c(C)c1`, 0.7%.
Take `COc1ccc(-c2nc3n(c(=O)c2C#N)CCS3)cc1`: the inhibition was 2%.
To `CCCNS(=O)(=O)c1cc2c3c(c1)C(C)C(=O)N3CCC2` (stereo not given) belongs 8.86%; to `CC(=O)c1ccc(NC(=S)N2CCN(CCO)CC2)cc1`, 5.45%; to `Cc1cc(C)c(C(N)=O)c(NCCc2ccccc2)n1`, -2.71%.
Turning to `c1ccc(-c2nnc(CSc3nc4ccccc4[nH]3)o2)cc1`, the inhibition is -20.5%.
With `CC1CCCCN1C(=O)c1ccc(NC(=O)c2ccccc2Cl)cc1` (stereo not given), the inhibition is 3.28%.
Take `O=C(NNC(=S)Nc1ccccc1)c1ccc(O)cc1`: the inhibition is 9.42%.
Turning to `O=C(NC(=S)NNC(=O)c1ccccc1O)c1ccccc1`, the inhibition was 4.34%.
In the case of `O=C(CCc1ccccc1)NNC(=O)CCc1ccccc1`, the inhibition was -2.48%.
In the case of `O=C(CCc1ccccc1)NNC(=O)c1ccccc1Cl`, the inhibition is 3.05%.
